Here are results for 29 molecules from PubChem BioAssay (EPA / NIEHS).

Structures are written as SMILES. Several values for one entry are separate records, joined by “and”; a condition that tells them apart may be missing. Equal values may be shown once. Inconclusive results are not listed. A structure can be active in one record and inactive in another. Activity calls are given as the source filed them. How the source made its calls, unless noted: active means hit-call score of the fitted dose curve at least 0.9, where 1 is the maximum; inconclusive means response in the unintended direction; inactive means score below 0.9.

Test system in one assay: not listed separately
The assay can be described thus: CCTE_Shafer_MEA_dev_network_spike_duration_std: CCTE's Neural Network Formation Assay for Standard Deviation of Network Spike Duration, Shafer Lab (AID 2284052; active means hit-call score of the fitted dose curve at least 0.9, where 1 is the maximum; inactive means score below 0.9;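 further: hits are decreases in network spike duration SD versus DMSO vehicle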). In short, it runs like this: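 Read-out is the trapezoidal area-under-the-curve across recordings made on days 5, 7, 9 and 12, fitted in the negative direction against DMSO baseline. Neurons were primary rat cortical cells treated from day 0, with treatment renewed at each feed.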
On to `C=C(C)C(=O)OCCC(F)(F)C(F)(F)C(F)(F)C(F)(F)C(F)(F)C(F)(F)F`, for which the result was inactive.
Still for that read-out and setting: the entry for `OCCC(F)(F)C(F)(F)C(F)(F)C(F)(F)C(F)(F)C(F)(F)C(F)(F)C(F)(F)F` is “inactive”.
On the same count and under the same terms, the value for `OCCC(F)(F)C(F)(F)C(F)(F)C(F)(F)C(F)(F)C(F)(F)F` was “inactive”; that for `c1ccc2cc3c(ccc4ccccc43)cc2c1` was “inactive”.
As to `CC#C[C@]1(O)CC[C@H]2[C@@H]3CCC4=CC(=O)CCC4=C3[C@@H](c3ccc(N(C)C)cc3)C[C@@]21C`, the concentration at half-maximal activity (AC50) is 8.66 µM (active) and the molecule was classed as inactive.
On to `CN1CCC[C@H]1c1cccnc1`, for which the outcome was inactive.
For the molecule `c1ccc2c(c1)Cc1ccccc1-2`, the molecule was classed as inactive.
With `CC(O)CO` (configuration not stated), the molecule was called inactive.
Regarding `CC1=C(/C=C/C(C)=C/C=C/C(C)=C/C(=O)O)C(C)(C)CCC1`, the concentration at half-maximal activity (AC50) was 2.98 µM (active).
`c1ccc2c(c1)ccc1ccccc12`: the result was inactive.

Test system in another assay: not listed separately
The assay can be described thus: CCTE_Shafer_MEA_dev_per_network_spike_spike_number_mean: CCTE's Neural Network Formation Assay for Mean Number of Spikes in a Network Spike, Shafer Lab (AID 2284053; active means hit-call score of the fitted dose curve at least 0.9, where 1 is the maximum; inactive means score below 0.9;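 on AC50: fitted as decrease in spikes per network spike relative to DMSO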). A digest of the protocol: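 Continuous twelve-day exposure of developing rat cortical networks grown over 16 microelectrodes per well; spontaneous firing is captured at four time points, and the per-network-spike spike number is integrated over development by trapezoidal AUC.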
For `C=C(C)C(=O)OCCC(F)(F)C(F)(F)C(F)(F)C(F)(F)C(F)(F)C(F)(F)F`, the result was inactive.
For the molecule `OCCC(F)(F)C(F)(F)C(F)(F)C(F)(F)C(F)(F)C(F)(F)C(F)(F)C(F)(F)F`, the result was inactive.
In the case of `OCCC(F)(F)C(F)(F)C(F)(F)C(F)(F)C(F)(F)C(F)(F)F`, the result was inactive.
Take `c1ccc2cc3c(ccc4ccccc43)cc2c1`: the molecule was classed as inactive.
In the case of `CC#C[C@]1(O)CC[C@H]2[C@@H]3CCC4=CC(=O)CCC4=C3[C@@H](c3ccc(N(C)C)cc3)C[C@@]21C`, the AC50 is 1.38 µM (active) and 15 µM (active).
The same measure, in the same setting: the figure for `CN1CCC[C@H]1c1cccnc1` is 6.37 µM (active).
Consider `c1ccc2c(c1)Cc1ccccc1-2`, for which the call was inactive.
On the same count and under the same terms, the entry for `CC(O)CO` (configuration not stated) is “inactive”; for `CC1=C(/C=C/C(C)=C/C=C/C(C)=C/C(=O)O)C(C)(C)CCC1` it is “inactive”.
`c1ccc2c(c1)ccc1ccccc12`: the molecule was classed as inactive.

Test system in the next assay: not listed separately
The assay can be described thus: CCTE_Shafer_MEA_dev_per_network_spike_spike_percent: CCTE's Neural Network Formation Assay for Percent of Spikes in a Network Spike, Shafer Lab (AID 2284054; active means hit-call score of the fitted dose curve at least 0.9, where 1 is the maximum; inactive means score below 0.9). In short, it runs like this:
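Rat primary cortical neurons were grown on 48-well MEA plates (16 electrodes/well), exposed from plating day 0 through day 12, with treatment renewed on DIV 5 and 9. Percent of spikes within 0.05 s network-spike peaks was measured, summarised as AUC across days 5, 7, 9, 12.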
With `C=C(C)C(=O)OCCC(F)(F)C(F)(F)C(F)(F)C(F)(F)C(F)(F)C(F)(F)F`, the call was inactive.
As to `OCCC(F)(F)C(F)(F)C(F)(F)C(F)(F)C(F)(F)C(F)(F)C(F)(F)C(F)(F)F`, the molecule was called inactive.
Consider `OCCC(F)(F)C(F)(F)C(F)(F)C(F)(F)C(F)(F)C(F)(F)F`, for which the outcome was inactive.
Same read-out and setting: the value for `c1ccc2cc3c(ccc4ccccc43)cc2c1` was “inactive”.
As to `CC#C[C@]1(O)CC[C@H]2[C@@H]3CCC4=CC(=O)CCC4=C3[C@@H](c3ccc(N(C)C)cc3)C[C@@]21C`, the half-maximal activity concentration (AC50) was 3.55 µM (active) and 23.1 µM (active).
With `CN1CCC[C@H]1c1cccnc1`, the result was inactive.
On to `c1ccc2c(c1)Cc1ccccc1-2`, for which the call was inactive.
In the case of `CC(O)CO` (configuration not stated), the outcome was inactive.
Take `CC1=C(/C=C/C(C)=C/C=C/C(C)=C/C(=O)O)C(C)(C)CCC1`: the AC50 was 26.9 µM (active).
As for `c1ccc2c(c1)ccc1ccccc12`, the outcome was inactive.

For another assay, the system named is DIO3 (gene 1735). The experiment in a line: CCTE_GLTED_hDIO3: CCTE's human Deiodinase 3 (DIO3) Inhibition Assay, Great Lakes Toxicology and Ecology Division (GLTED) Lab (AID 2284055).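 On AC50: potency is for inhibition seen as loss of released iodide signal.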 A digest of the protocol: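 Cell-free assay with human DIO3 enzyme produced by adenovirus expression; enzyme incubated with test chemical for 3 hours. Liberated iodide then measured by Sandell-Kolthoff absorbance; loss of signal versus DMSO baseline indicates inhibition, run in triplicate.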
For `c1ccc2cc3c(ccc4ccccc43)cc2c1`, the concentration at half-maximal activity (AC50) was 65.8 µM (active).
On to `CCCCCCCCCCCCc1ccccc1S(=O)(=O)O`, for which the AC50 is 40 µM (active).
Take `CCC(=C(c1ccc(O)cc1)c1ccc(OCCN(C)C)cc1)c1ccccc1`: the AC50 was 58.4 µM (active).
As to `NC(=O)N(O)[C@@H]1C=C[C@H](Oc2cccc(Oc3ccc(F)cc3)c2)C1`, the AC50 was 30.5 µM (active).
On the same count and under the same terms, the figure for `CCCCCCCCCCCCCC[N+](C)(C)C` is 7.85 µM (active); for `CCCCCCCCCCCCN1CCCC1=O` it is 87.8 µM (active).
With `CC(=O)NC1(c2cccc(F)c2)CCN(CC[C@@]2(c3ccc(Cl)c(Cl)c3)CN(c3ccccc3)C(=O)CO2)CC1`, the call was inactive.
Same read-out and setting: the entry for `CN1CCN(c2ccccc2/C=C2\SCCN(c3ccc(Cl)c(Cl)c3)C2=O)CC1` is “inactive”.
With `Cc1oc(-c2ccccc2)nc1CCOc1ccc(C[C@H](Nc2ccccc2C(=O)c2ccccc2)C(=O)O)cc1`, the AC50 was 67.5 µM (active).
For `CC1=C(/C=C/C(C)=C/C=C/C(C)=C/C(=O)O)C(C)(C)CCC1`, the AC50 is 34.7 µM (active).
As for `CC(C)(C)c1ccc(O)c(C(C)(C)C)c1`, the AC50 was 96.5 µM (active).
Still for that read-out and setting: the figure for `ClC1=C(Cl)C(Cl)(Cl)C(Cl)=C1Cl` is 3.14 µM (active).

Test system in the next assay: not listed separately
The experiment in a line: CCTE_Shafer_MEA_dev_LDH: CCTE's Lactate Dehydrogenase Assay for Cytotoxicity in the Neural Network Formation Assay, Shafer Lab (AID 2284068).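 Further: exposure for twelve days from plating with re-dosing on DIV 5 and 9.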 A digest of the protocol:
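Cytotoxicity companion to network-formation recordings: rat cortical neurons received compound over 12 days of development, re-dosed at DIV 5 and 9 feeds. Viability was inferred from LDH enzyme activity relative to DMSO.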
As for `C=C(C)C(=O)OCCC(F)(F)C(F)(F)C(F)(F)C(F)(F)C(F)(F)C(F)(F)F`, the molecule was called inactive.
With `OCCC(F)(F)C(F)(F)C(F)(F)C(F)(F)C(F)(F)C(F)(F)C(F)(F)C(F)(F)F`, the AC50 is 28.5 µM (active).
Consider `c1ccc2cc3c(ccc4ccccc43)cc2c1`, for which the call was inactive.
Take `CC#C[C@]1(O)CC[C@H]2[C@@H]3CCC4=CC(=O)CCC4=C3[C@@H](c3ccc(N(C)C)cc3)C[C@@]21C`: the half-maximal activity concentration (AC50) was 16.4 µM (active) and 25.1 µM (active).
In the case of `c1ccc2c(c1)Cc1ccccc1-2`, the molecule was called inactive.
For the molecule `CC1=C(/C=C/C(C)=C/C=C/C(C)=C/C(=O)O)C(C)(C)CCC1`, the AC50 is 19 µM (active).
On to `c1ccc2c(c1)ccc1ccccc12`, for which the molecule was classed as inactive.

Test system in another assay: not listed separately
The experiment in a line: CCTE_Shafer_MEA_acute_AB: CCTE's Alamar Blue Assay for Cytotoxicity in the Neural Acute Assay, Shafer Lab (AID 2284069).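 Further: active compounds lower the viability signal compared with DMSO wells.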 In short, it runs like this:
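Metabolic activity in chemically exposed rat cortical neurons (MEA cultures, day 13/15 post-plating) measured via CellTiter Blue resazurin reduction, 544/590 nm fluorescence; fitted relative to DMSO, with signal loss indicating reduced viability.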
In the case of `OCCC(F)(F)C(F)(F)C(F)(F)C(F)(F)C(F)(F)C(F)(F)C(F)(F)C(F)(F)F`, the molecule was called inactive.
As to `CCCCCCCCCCCCc1ccccc1S(=O)(=O)O`, the molecule was classed as inactive.
Consider `CC#C[C@]1(O)CC[C@H]2[C@@H]3CCC4=CC(=O)CCC4=C3[C@@H](c3ccc(N(C)C)cc3)C[C@@]21C`, for which the molecule was called inactive.
As for `CCC(=C(c1ccc(O)cc1)c1ccc(OCCN(C)C)cc1)c1ccccc1`, the result was inactive.
Regarding `CN1CCC[C@H]1c1cccnc1`, the molecule was called inactive.
As for `NC(=O)N(O)[C@@H]1C=C[C@H](Oc2cccc(Oc3ccc(F)cc3)c2)C1`, the molecule was classed as inactive.
Take `CN(C)C=O`: the result was inactive.
Regarding `CCCCCCCCCCCCCCCS(=O)(=O)Oc1ccccc1`, the outcome was inactive.
Consider `CC(C)(C)c1cc(C(C)(C)C)c(O)c(C(C)(C)C)c1`, for which the result was inactive.
Still for that read-out and setting: the value for `CC(=O)NC1(c2cccc(F)c2)CCN(CC[C@@]2(c3ccc(Cl)c(Cl)c3)CN(c3ccccc3)C(=O)CO2)CC1` was “inactive”.
Still for that read-out and setting: the entry for `CCc1ccc(CCOc2ccc(CC3SC(=O)NC3=O)cc2)nc1` (configuration not stated) is “inactive”; for `CN1CCN(c2ccccc2/C=C2\SCCN(c3ccc(Cl)c(Cl)c3)C2=O)CC1` it is “inactive”.
In the case of `OC1CCC(C2CCCCC2)CC1` (configuration not stated), the call was inactive.
For the molecule `Cc1cc(CCN2CCN(c3nsc4ccccc34)CC2)cc2c1NC(=O)CC2(C)C`, the molecule was called inactive.
With `CC(C)CCCCCCOC(=O)CCCCC(=O)OCCCCCCC(C)C`, the molecule was classed as inactive.
As to `Oc1cc2ccccc2c2ccccc12`, the concentration at half-maximal activity (AC50) is 8 µM (active).
For the molecule `O=C(O)c1ccccc1C(c1ccc(O)cc1)c1ccc(O)cc1`, the outcome was inactive.

Broadly, the AC50 is the concentration at which the activity in the assay is half-maximal.
